Results taken from PubChem BioAssay AID1159580 (chemical genetic matrix, 2015).
“And” between values parts separate entries of the source, which are not always exact repeats. Identical values can stand only once. Out of some 5,500 compounds screened, about 2,000 (36%) were called active. Roughly 18% stayed inconclusive and do not appear here. Cut-off read from the data, not from the text of the source: active = normalized growth mostly below about 0.91 (no sharp cut-off); inconclusive = no clear call, values can overlap the other calls; inactive = mostly above about 0.92. The list shows a part of the results.

Assay: chemical genetic growth profiling, strain panel (AID 1159580);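 note: tested at 20 µM; growth read once vehicle control cultures reached saturation at 30 °C; 1 = growth at the plate median or of vehicle wells; lower values mean less growth of the strain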
Settings: S. cerevisiae deletion strains, growth OD

Measured: normalized growth

NC[C@H]1O[C@H](O[C@H]2[C@H](O)[C@@H](O[C@H]3O[C@H](CO)[C@@H](O)[C@H](N)[C@H]3O)[C@H](N)C[C@@H]2N)[C@H](N)C[C@@H]1O
inactive: locus YAL013W, strain DEP1, hits give low values 1 | locus YAL021C, strain ccr4, hits give low values 0.979 | locus YAL026C, strain drs2, hits give low values 1.01 | locus YAL030W, strain snc1, hits give low values 1.01 | locus YBL061C, strain skt5, hits give low values 1.01 | locus YBR009C, strain hhf1, hits give low values 1.05 | locus YBR021W, strain FUR4, hits give low values 1.02 | locus YBR023C, strain chs3, hits give low values 1.01 | locus YBR171W, strain sec66, hits give low values 1.01 | locus YBR229C, strain ROT2, hits give low values 1.01 | locus YBR231C, strain swc5, hits give low values 0.987 | locus YBR279W, strain paf1, hits give low values 1.02 | locus YCL011C, strain gbp2, hits give low values 1.02 | locus YCL016C, strain dcc1, hits give low values 1.02 | locus YCL029C, strain bik1, hits give low values 1.02 | locus YCL061C, strain MRC1, hits give low values 0.994 | locus YCL069W, strain vba3, hits give low values 1.01 | locus YCR088W, strain abp1, hits give low values 1.01 | locus YDL005C, strain med2, hits give low values 1 | locus YDL035C, strain GPR1, hits give low values 1 | locus YDL040C, strain nat1, hits give low values 1.02 | locus YDL074C, strain BRE1, hits give low values 0.971 | locus YDL101C, strain DUN1, hits give low values 0.997 | locus YDL134C, strain PPH21, hits give low values 1.01 | locus YDL185W, strain tfp1, hits give low values 1 | locus YDL192W, strain arf1, hits give low values 1.01 | locus YDR001C, strain nth1, hits give low values 1.01 | locus YDR069C, strain doa4, hits give low values 0.985 | locus YDR101C, strain arx1, hits give low values 1.02 | locus YDR137W, strain rgp1, hits give low values 0.99 | locus YDR159W, strain sac3, hits give low values 0.987 | locus YDR162C, strain NBP2, hits give low values 1.01 | locus YDR195W, strain ref2 1.01 | locus YDR297W, strain sur2, hits give low values 1.01 | locus YDR318W, strain mcm21, hits give low values 1.02 | locus YDR334W, strain swr1, hits give low values 1.02 | locus YDR335W, strain msn5, hits give low values 1.01 | locus YDR388W, hits give low values 1.02 | locus YDR392W, strain spt3, hits give low values 0.907 | locus YDR502C, strain sam2, hits give low values 1 | locus YEL003W, strain gim4, hits give low values 1.03 | locus YEL037C, strain rad23, hits give low values 1.02 | locus YEL061C, strain CIN8 (second series), hits give low values 1.02 | locus YEL061C, strain CIN8, hits give low values 0.988 | locus YER015W, strain faa2, hits give low values 1.02 | locus YER016W, strain bim1, hits give low values 1.01 | locus YER110C, hits give low values 1.01 | locus YER111C, strain swi4, hits give low values 1.01 | locus YER155C, strain BEM2 (second series), hits give low values 0.911 | locus YER155C, strain BEM2, hits give low values 1.02 | locus YER167W, strain BCK2, hits give low values 1.01 | locus YFR010W, strain ubp6, hits give low values 1.02 | locus YGL078C, strain dbp3, hits give low values 1 | locus YGL086W, strain mad1, hits give low values 0.991 | locus YGL167C, strain pmr1, hits give low values 1.01 | locus YGL173C, strain kem1, hits give low values 1.01 | locus YGL227W, strain vid30, hits give low values 1.01 | locus YGL240W, strain doc1, hits give low values 0.978 | locus YGL248W, strain PDE1, hits give low values 0.999 | locus YGL253W, strain hxk2, hits give low values 1.01 | locus YGR135W, strain pre9, hits give low values 1.01 | locus YGR252W, strain gcn5, hits give low values 0.944 | locus YHR013C, strain ard1, hits give low values 0.952 | locus YHR027C, strain rpn1, hits give low values 1.02 | locus YHR030C, strain SLT2, hits give low values 1.01 and 0.98 | locus YHR079C, strain IRE1 (second series), hits give low values 1.02 | locus YHR079C, strain IRE1, hits give low values 0.985 | locus YHR094C, strain hxt1, hits give low values 1.02 | locus YHR129C, strain ARP1, hits give low values 1.01 | locus YHR142W, strain chs7, hits give low values 1.03 | locus YHR200W, strain rpn10, hits give low values 1.01 | locus YIL066C, strain RNR3, hits give low values 1 | locus YIL073C, strain SPO22, hits give low values 1.05 | locus YIL125W, strain kgd1, hits give low values 1 | locus YIR030C, strain dcg1, hits give low values 1.02 | locus YJL092W, strain hpr5, hits give low values 1.02 | locus YJL095W, strain BCK1 (second series), hits give low values 1.04 | locus YJL095W, strain BCK1, hits give low values 0.985 and 0.999 | locus YJL115W, strain asf1, hits give low values 1.01 | locus YJL129C, strain trk1, hits give low values 1 | locus YJL134W, strain LCB3, hits give low values 1.01 | locus YJL154C, strain vps35, hits give low values 1.02 | locus YJL164C, strain tpk1, hits give low values 1.03 | locus YJL166W, strain qcr8, hits give low values 0.979 | locus YJL168C, strain set2, hits give low values 1.01 | locus YJL187C, strain SWE1 (second series), hits give low values 1 | locus YJL187C, strain SWE1, hits give low values 1.03 | locus YJR043C, strain POL32, hits give low values 0.98 | locus YJR066W, strain TOR1, hits give low values 0.951
